Measured values taken from PubChem BioAssay AID1865 (National Center for Advancing Translational Sciences (NCATS), 2009).
Out of some 280,000 compounds screened, about 540 (0.19%) were called active. Inconclusive results (about 2%) are left out. Shown is part of a subset that was picked to be rich in actives. Values without a mark were called inactive. Calls follow the shape of the dose curve; as a rule, active = well fitted activation curve with a large enough effect; inconclusive = small, poorly fitted or top-dose-only effect; inactive = flat fitted curve, though single readings scatter.

Assay: Quantitative High-Throughput Screen for Regulators of Epigenetic Control; also: nearly all actives have a fitted effect of over 60% in size; as to GFP activation: % of control where 0% means no effect
Conditions: murine LDR cells, GFP reporter derepression, 30 h; series mostly up to 53.9 µM; GFP activation: at the top concentration
Source text: NIH Molecular Libraries Screening Centers Network [MLPCN] NIH Chemical Genomics Center [NCGC] MLSCN Grant: 1 X01 MH079860-01 Assay Provider: Elisabeth D. Martinez, University of Texas SW Medical Center NCGC Assay Overview: The Locus Derepression (LDR) assay detects the derepression or induction of a GFP reporter that is stably integrated in a genomic region of murine cells that is presumably silenced. Transcription of the GFP reporter is controlled by a CMV promoter, which normally is constitutively active. However, this cell line, termed LDR, was selected for lack of constitutive production of GFP. GFP production can be induced by incubating the cells with histone deacetylase or DNA methyltransferase inhibitors (Martinez et al., 2006). Compounds that derepress or induce this reporter locus are identified by enumerating GFP positive cells using a laser-scanning microplate cytometer (Auld et al., 2006). This assay was screened against the MLSMR earlier (AID 597; (Johnson et al., 2008) and has been rescreened here against the expanded collection.
NCGC Assay Protocol Summary: Three hundred LDR cells in 5 uL per well were dispensed into black, clear-bottom 1536-well plates. Twenty-three nL compound was transferred to the assay plate and cells were incubated 30 hours at 37 C. Medium was removed, cells were washed two times with PBS, and GFP-positive cells were enumerated as fluorescent objects between the sizes of 20 to 120 um width and depth using an Acumen Explorer. References Auld, DS, Johnson, RL, Zhang, YQ, Veith, H, Jadhav, A, Yasgar, A, Simeonov, A, Zheng, W, Martinez, ED, Westwick, JK, Austin, CP, Inglese, J (2006). Fluorescent protein-based cellular assays analyzed by laser-scanning microplate cytometry in 1536-well plate format. Methods Enzymol 414: 566-89. Johnson, RL, Huang, W, Jadhav, A, Austin, CP, Inglese, J, Martinez, ED (2008). A quantitative high-throughput screen identifies potential epigenetic modulators of gene expression. Anal Biochem 375: 237-48. Martinez, ED, Dull, AB, Beutler, JA, Hager, GL (2006). High-content fluorescence-based screening for epigenetic modulators. Methods Enzymol 414: 21-36.
Potency is read from the fitted curve at half-maximal effect.

Compound	Potency	GFP activation [%]
CCOC(=O)c1cccc(NC(=O)Cn2cnc3nc4c(cc3c2=O)CCCC4)c1		-1.69
COc1ccc(CCNc2ncnc3onc(-c4ccc(Cl)cc4)c23)c(OC)c1		-0.432
CC(=O)N1c2ccc(S(=O)(=O)N3CCCCCC3)cc2CC1C(=O)NCc1ccccc1C (stereo unspecified)		14.2
CCOC(=O)c1c(C)[nH]c(CCC(=O)Nc2ccc(OC)c(OC)c2)c1C		-1.54
CCN1/C(=C/C(=S)Nc2ccccc2)Sc2ccccc21		0.971
O=C(Nc1ccc2nc(SCC(=O)N3CCCc4ccccc43)sc2c1)c1ccc(F)cc1		-3.23
O=C(Cn1nc(Cc2cccnc2)c2ccccc2c1=O)N1CCN(c2ccccc2F)CC1		-5.16
COc1ccc(CC(=O)N2CC(=O)Nc3ccc(Br)cc3C2c2ccc(F)cc2)cc1OC (stereo unspecified)		-6.76
Cc1cccc(C(=O)Nc2ccc(S(=O)(=O)N3CCCCC3c3cccnc3)cc2)c1 (stereo unspecified)		0
Cc1ccc(CCNC(=O)Cn2c(-c3cccs3)cc3cc(F)ccc32)cc1		-1.88
C/[N+]([O-])=C\c1ccc([N+](=O)[O-])o1		0.0128
Cc1ccc(NC(=O)c2cc(S(=O)(=O)NCCC3=CCCCC3)ccc2F)cc1C		-1.18
COc1ccc(C(C[N+](=O)[O-])n2nc(C)cc2C)cc1 (stereo unspecified)	12.6 µM (active)	
CCc1ccc(C2CC(=O)c3c([nH]c(C(=O)OCc4ccc(C)cc4)c3C)C2)cc1 (stereo unspecified)		0.291
CCc1ccc(CNCc2c(C(=O)O)n(Cc3ccc(F)cc3Cl)c3cc(OC)ccc23)cc1		0
Cc1cccc(NC(=O)Cn2cc(S(=O)(=O)Cc3ccccc3Cl)c3ccccc32)c1		7.01
CNC(=O)c1ccc(-c2nc(CN3CCc4ccccc43)c(C)o2)cc1		-1.24
COc1cc(N2CCCC2)c(OC)cc1/C=C(/C#N)c1cccc(Br)c1	3.55 µM (active)	
COc1cc(Cl)c(C)cc1NC(=O)CCc1nc2cccnc2n1Cc1cccs1		-2
Cc1ccc2nc(/C(C#N)=C/c3ccccc3F)[nH]c2c1		-1.59
COc1ccc(CCNC(=O)CCCn2c(=O)c3ccccc3n(Cc3ccc(C)cc3)c2=O)cc1OC		0

Compound	Potency	GFP activation [%]
CCN1CCN(CCCNC(=O)c2cnn(-c3ccc(C)cc3C)c2C2CCN(C(=O)OC(C)(C)C)CC2)CC1		0
CCOC(=O)CC(=O)CSc1nc(-c2ccccc2)cc(-c2ccc(Cl)cc2)c1C#N		3.16
CCOC(=O)C(=CNc1cccc(C)n1)C(=O)OCC		2.11
Cc1cccc(C(CC(=O)NCC2(c3ccccc3)CCCC2)c2ccccc2)c1O (stereo unspecified)		-0.962
CCCN(CCC)C(=O)Cn1c(=O)n(-c2ccc(Cl)cc2)c(=O)c2c3c(sc21)CCCCC3		-0.0516
O=C1CCCc2cc(S(=O)(=O)N3CCCC(C(=O)NCc4ccccc4)C3)ccc2N1 (stereo unspecified)		1.06
COc1ccc2c(c1)c(=O)c(C(=O)c1ccccc1)cn2CC(=O)Nc1ccc2c(c1)OCCO2		-0.734
CCCn1c2ccccc2c2cnn(CC(=O)NCCCOC(C)C)c(=O)c21		0
COc1ccccc1-c1nnc(C2CCN(C(=O)c3ccc(Cl)cc3)CC2)o1		1.22
COC(=O)c1scc(-c2ccc(C)cc2)c1S(=O)(=O)Nc1cc(Cl)c(OC)cc1OC		0
CCOC(=O)c1ccc(NC(=O)CSc2nc3c([nH]c4ccccc43)c(=O)n2C)cc1		11.1
CC(C)(C)c1ccc(S(=O)(=O)N2CCN(C(=O)c3cc(-c4ccc(Br)cc4)n[nH]3)CC2)cc1		0
COc1ccc(Nc2ncc3c(n2)CCN(C(=O)OC(C)(C)C)C3)cc1		7.82
CCCCOc1ccc(CN2C(=O)C(=O)c3cc(Br)cc(C)c32)cc1OC		-3.95
COc1cccc(NC(=O)N(Cc2cn(C)c3ccccc23)C2CCCCCC2)c1		2.27
CCOC(=O)c1ccc(NC(=O)C2CCN(S(=O)(=O)c3ccc4c(c3)CCCC(=O)N4)CC2)cc1		-1.27
CCOc1ccc(CNCc2c(C(=O)O)c(C)n(Cc3cccc(OC)c3)c2C)cc1OC		-1.61
CCNS(=O)(=O)c1ccc(NC(=O)CSc2nc(-c3ccco3)cc(C(F)(F)F)n2)cc1		-0.962
COc1cc2c(cc1OC)C(COc1ccc(F)cc1)N(C(=O)c1ccccc1F)CC2 (stereo unspecified)		1.18
CCc1ccc(NC(=O)c2nn(-c3ccc(C)cc3)c(=O)n(C)c2=O)cc1		8.47
CCN1/C(=C/c2ccc3ccc(C)cc3[n+]2CC)Sc2ccccc21	1.12 µM (active)	

Compound	Potency	GFP activation [%]
COc1cc(NC(=O)Cn2c(=O)n(Cc3ccco3)c(=O)c3oc4ccccc4c32)cc(OC)c1		4.43
O=C(CN1C2=NCCN2c2ccccc21)c1cccs1		0
O=C(COc1ccc(Cl)cc1)N(Cc1ccco1)Cc1ccco1		-1.6
COc1ccc(Cn2c(C(=O)O)c(CNCc3cccc(OC)c3)c3ccc(C)cc32)cc1		0
Cc1cc(C)cc(NS(=O)(=O)c2ccc(-c3cc(C)no3)s2)c1		-0.833
O=C(/C=C/c1ccccc1)Nc1cc(-c2nc3cc(Cl)ccc3o2)ccc1Cl		1.08
CCOC(=O)c1c(C)[nH]c(CCC(=O)NCCCN2CCN(c3cc(C)ccc3C)CC2)c1C		-0.109
Fc1ccc(Nc2nc(SCc3ccccc3Cl)nc3ccccc23)cc1		0
COc1ccc(C(=O)N2CCC(c3nc4ccccc4o3)CC2)cc1		0
CC(C)c1ccc2oc(-c3cc(NC(=O)c4cccs4)ccc3Cl)nc2c1		-1.08
CN(C)c1ccnc2sc(C(=O)c3ccccc3)c(N)c12		-2.99
Cc1nn(C)cc1N1C(=O)c2cccc3c(N)ccc(c23)C1=O		2.11
COc1ccc(OC)c(NC(=O)C2CCCN(S(=O)(=O)c3ccc4c(c3)CCCC(=O)N4)C2)c1 (stereo unspecified)		0.833
CCN1CCN(CCCNC(=O)c2ccc3c(c2)sc2nc(-c4ccc(OC)cc4)cn23)CC1		0
CC1CCC(N2CC(=O)N(CCC3=CCCCC3)C(c3ccc(F)cc3)C2=O)CC1 (stereo unspecified)		0.552
CC(C)(C)c1ccc(OCC(=O)N2CCC(c3nc4ccccc4s3)CC2)cc1		0
COc1ccccc1NC(=O)c1ccc(C)s1		0
CCCCCCc1ccc(O)cc1O		13.1
Cc1ccc(NC(=O)CN2c3ccccc3S(=O)(=O)c3ccccc32)cc1F		1.72
